{"source": "PubChem BioAssay (EPA / NIEHS)", "note": "Records with an inconclusive call do not appear. A structure can be active in one record and inactive in another. Calls of active or inactive are those of the source. How the source made its calls: active means hit-call score of the fitted dose curve at least 0.9, where 1 is the maximum; inconclusive means response in the unintended direction; inactive means score below 0.9. Peptide text beside a SMILES is read from it."}
{"experiment": "TOX21_p53_BLA_p3_viability: Viability Assessment in the Tox21 HCT-116 p53 Agonism Beta-lactamase Assay, Phase 3 (AID 2283593);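 further: cells exposed to compound for 16 h before reading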", "description": "TOX21_p53_BLA_p3 is a cell-based, single-readout assay that uses HCT116, a human intestinal cell line, […] in a 1536-well plate.TOX21_p53_BLA_p3_viability is an assay readout measuring cellular ATP content and detected with CellTiter-Glo Luciferase-coupled ATP quantitation.TOX21_p53_BLA_p3_viability used a type of viability reporter where loss-of-signal activity can be used to understand changes in the cell viability. Furthermore, this assay endpoint can be referred to as a secondary readout, because this assay has produced multiple assay endpoints where this one serves a viability function. To generalize the intended target to other relatable targets, this assay endpoint is annotated to the cell cycle intended target family, where the subfamily is cytotoxicity.\nThawing Method: Place 14 mL of pre-warmed thaw medium into a 15 mL of conical tub. Remove the vial of cells to be thawed from liquid nitrogen and thaw rapidly by placing at 37C in a water bath with gentle agitation for 1-2 minutes. Decontaminate the vial by wiping with 70% ethanol before opening in a biological safety cabinet. Transfer the vial contents drop-wise into 14 mL of thaw medium in a sterile 15-mL conical tub. Centrifuge cells at 900 rpm for 4 minutes and resuspend in thaw medium. Transfer contents to the T75 tissue culture flask containing Thaw Medium and place flask in a humidified 37C/5% CO2 incubator. Switch to growth medium at first passage.Propagation Method: Aspirate medium, rinse once in DPBS, add 0.25% Trypsin/EDTA and swirl to coat the cell evenly. Add an equal volume of Growth Medium to inactivate Trypsin after 2-3 minutes incubation at 37C. Centrifuge cells at 900 rpm for 4 minutes and resuspend in growth medium. Cell should be passage or fed at least twice a week.Assay Protocol: Harvest cells from culture in growth medium and resuspend in assay medium. 2.2 Dispense 4000 cells/5 uL/well into 1536-well black/clear bottom plates using a Multidrop dispenser. After the cells were incubated at 37C for 5 hours, 23 nL of compounds dissolved in DMSO were transferred to the assay plate by a PinTool resulting in a 217-fold dilution. Incubate the plates for 16 hours at 37C, 5% CO2. Add 1 uL of 6X LiveBLAzer FRET B/G (CCF4-AM) Substrate Mixture to each well using a BioRAPTR dispenser and incubate the plates at room temperature for 2 hours. Measure fluorescence intensity at 460 and 530 nm emission and 405 nm excitation by an Envision detector. Data is expressed as the ratio of 460nm/530nm emissions. Add 4 uL of Cell-titer Glo to each well using BioRAPTR and incubate the plates at room temperature for […]. For cell viability readout that measures cytotoxicity, 4 ul/well of CellTiter-Glo reagent was added into the assay plates using a Flying Reagent Dispenser. After 30 min incubation at room temperature, the luminescence intensity in the plates was measured using a ViewLux plate reader."}
{"compound": "CCCCNS(=O)(=O)c1ccccc1", "outcome": "inactive"}
{"compound": "Cc1ccc(S(=O)(=O)N=C=O)cc1", "outcome": "inactive"}
{"compound": "COc1ccc(C(=O)c2ccccc2)c(O)c1", "outcome": "inactive"}
{"compound": "CCCCC/C=C\\C/C=C\\CCCCCCCC(=O)O", "outcome": "inactive", "AC50": "47.2 µM (active)"}
{"compound": "CC(Cl)COP(=O)(OCC(C)Cl)OCC(C)Cl", "note": "(stereo not given)", "outcome": "inactive"}
{"compound": "CCC[Si](OC)(OC)OC", "outcome": "inactive"}
{"compound": "O=C(Nc1ccccc1)c1cc(Cl)ccc1O", "outcome": "inactive"}
{"compound": "CC(C)(CO)COC(=O)C(C)(C)CO", "outcome": "inactive"}
{"compound": "Cc1noc(NS(=O)(=O)c2ccc(N)cc2)c1C", "outcome": "inactive"}
{"compound": "CN(C)c1ccc2nc3ccc(=[N+](C)C)cc-3sc2c1", "AC50": "23 µM (active)", "outcome": "inactive"}
{"compound": "C=Cc1ccc(OC(C)=O)cc1", "outcome": "inactive"}
{"compound": "CC(=O)c1ccccc1O", "outcome": "inactive"}
{"compound": "CC1=CCC(C(C)C)C=C1", "note": "(stereo not given)", "outcome": "inactive"}
{"compound": "C=C(C)C(=O)OCCOC(=O)C(=C)C", "outcome": "inactive"}
{"compound": "CC(C)=CCCC(C)=CC#N", "outcome": "inactive"}
{"compound": "C=CC(C)(CCC=C(C)C)OC(=O)C=Cc1ccccc1", "note": "(stereo not given)", "outcome": "inactive"}
{"compound": "CC(C)CC(=O)OCc1ccccc1", "outcome": "inactive"}
{"compound": "NNS(=O)(=O)c1ccc(Oc2ccc(S(=O)(=O)NN)cc2)cc1", "outcome": "inactive"}
{"compound": "CC(C)(O)Cc1ccccc1", "outcome": "inactive"}
{"compound": "C=C[C@@]1(C)CC(=O)[C@]2(O)[C@@]3(C)[C@@H](O)CCC(C)(C)[C@@H]3[C@H](O)[C@H](OC(C)=O)[C@@]2(C)O1", "outcome": "inactive"}
{"compound": "Fc1ccc(Br)cc1", "outcome": "inactive"}
{"compound": "O=C(O[C@@H]1Cc2c(O)cc(O)cc2O[C@@H]1c1cc(O)c(O)c(O)c1)c1cc(O)c(O)c(O)c1", "outcome": "inactive"}
{"compound": "O=C(O)c1cc(O)c2ccccc2c1O", "outcome": "inactive"}
{"compound": "COC(=O)[C@H](Cc1ccccc1)NC(=O)[C@@H](N)CC(=O)O", "note": "(H-Asp-Phe-OMe)", "outcome": "inactive"}
{"compound": "CCCCCCO", "outcome": "inactive"}
{"compound": "CCC1COC(=O)O1", "note": "(stereo not given)", "outcome": "inactive"}
{"compound": "Oc1c(Cl)cc(Cl)c(Cl)c1Cl", "outcome": "inactive"}
{"compound": "CCCCCCCCCCCCCC(=O)OC(C)C", "outcome": "inactive"}
{"compound": "CC(CCC(=O)O)(c1ccc(O)cc1)c1ccc(O)cc1", "outcome": "inactive"}
{"compound": "CC(=O)CCC=C(C)C", "outcome": "inactive"}
{"compound": "O=C(OCc1ccccc1)c1ccc(O)cc1", "outcome": "inactive"}
{"compound": "CC(=O)CC(=O)Nc1ccccc1C", "outcome": "inactive"}
{"compound": "Nc1ncnc2nc[nH]c12", "outcome": "inactive"}
{"compound": "CCCCCC(=O)OCC", "outcome": "inactive"}
{"compound": "O=c1c(O)c(-c2ccc(O)cc2O)oc2cc(O)cc(O)c12", "outcome": "inactive"}
{"compound": "CCCCCCCOC(=O)c1ccc(O)cc1", "AC50": "44.2 µM (active)", "outcome": "inactive"}
{"compound": "Cc1c(C(=O)c2c[nH]n(C)c2=O)ccc(S(C)(=O)=O)c1C1=NOCC1", "outcome": "inactive"}
